Measurements published in PubChem BioAssay AID504891 (National Center for Advancing Translational Sciences (NCATS), 2011).
The whole screen tested about 390,000 compounds, of which about 35 (0.009%) were called active. Not shown: some 6% with an inconclusive outcome. The call rests on the fitted dose curve; in most records, active means well fitted inhibition curve with a large enough effect in the polarisation, with a control signal flat (not every such curve was filed as active); inconclusive means small, poorly fitted or top-dose-only effect, or effect the other way, or a change in a side signal; inactive means no such curve, though single readings can be large or run the other way; the % refers to the polarisation. The entries come from a sample that favours actives as a whole.

biological target: Peptidyl-prolyl cis-trans isomerase NIMA-interacting 1 (Homo sapiens) (UniProt Q13526); test: qHTS Assay to Find Inhibitors of Pin1; details: Pin1 FP peptide displacement, HiFluor488, 10 min; series mostly up to 115 µM
Sequence (Q13526 whole entry, looked up): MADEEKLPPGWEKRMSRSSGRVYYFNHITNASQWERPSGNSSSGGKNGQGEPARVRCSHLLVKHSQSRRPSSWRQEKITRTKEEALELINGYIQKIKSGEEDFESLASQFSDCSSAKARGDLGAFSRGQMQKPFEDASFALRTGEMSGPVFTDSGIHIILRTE
Excerpt: NIH Molecular Libraries Probe Production Network [MLPCN]
NIH Chemical Genomics Center [NCGC]
The unique chemical properties of Pro allow for the adoption of two completely distinct amide bond conformations (cis and trans). Peptidyl-prolyl cis/trans isomerases (PPIases) are evolutionary conserved enzymes that catalyze cis/trans isomerization of peptidyl-prolyl peptide bonds. Distinct from all other PPIases such as cyclophilins and FK506-binding proteins (FKBPs), Pin1 binds a subset of phos.Ser/Thr-Pro-containing proteins using its protein-targeting WW domain and isomerizes only specific phos.Ser/Thr-Pro bonds, which cannot be effectively catalyzed by other known PPIases.
Pin1-catalyzed conformational regulation can control a spectrum of activities of many key regulators in diverse cellular processes such as cell growth, genotoxic and other stress responses, immune response, germ cell development, neuronal differentiation and survival. Pin1 has emerged as a novel molecular timer that modulates its multiple targets at various steps of a given cellular process to synergistically control the amplitude and duration of a cellular response or process. Importantly, Pin1 is tightly regulated by multiple levels and its deregulation has an important role in a growing number of pathological conditions, including cancer, Alzheimer's disease, aging, asthma and microbial infection, providing a potentially new therapeutic option.
The goal of this screen is to find small-molecule inhibitors of Pin1 using a fluorescence polarization competition assay. A HiFluor-488-labeled peptide binds to the active site of Pin1 and can be displaced by compounds. Compounds were screened as a concentration-titration series that ranged from 57 uM to 0.7 nM.
NCGC Assay Protocol Summary:
Pin1 (0.6 uM) was dispensed into black, solid 1536-well plates at 2 uL/well in 10 mM HEPES (pH 7.5), 10 mM NaCl, 0.01% Tween20, 1 mM DTT, and 1% glycerol. Then, 23 nL of compounds or DMSO were delivered to each well using a pin tool. Two uL of Pin1-1b-HiFluor488 peptide (10 mM HEPES (pH 7.5), 10 mM NaCl, 0.01% Tween20, 1 mM DTT, and 1% glycerol, 0.02 uM Pin1-1b-HiFluor488) was then dispensed, and plates were incubated at room temperature for 10 min. The plates were measured on a ViewLux plate reader for fluorescence polarization signal using a 480/20 nM nm excitation filter and 540/25 nM nm S and P emission filters with a 20 second exposure. The %Activity was determined from the corrected fluorescence polarization values. Unlabeled Pin1-1c peptide was used as a control (3.5 mM two-fold serial; 20 uM final concentration) along with a 1x (0.3 uM) and 0x (no-enzyme) Pin1 enzyme control to normalize %Activity of identified inhibitors; 0x enzyme values corresponded to 100%Activity (full inhibition), while 1x Pin1 enzyme values were used to normalize 0%Activity (no inhibition).
Concentration-response curves were fitted to the signals arising from the resulting fluorescence polarization. The concentration-effect curves were then classified based on curve quality (r2), response magnitude and degree of measured activity, and compounds were subsequently categorized based on their curve class.
Keywords: Peptidyl prolyl isomerase, Pin1, fluorescence polarization, MLSMR, MLPCN, NIH Roadmap, qHTS, NCGC

activity, negative = inhibition, inactive:
O=C(COc1ccccc1F)Nc1ccc(C(=O)OCc2cc(=O)n3nc(C4CC4)sc3n2)cc1, COc1ccc(CNC(=O)CSc2n[nH]c(-c3ccc(F)cc3)n2)cc1, CCc1cc2c(cc3c(=O)n(CC(=O)N4CCN(c5cc(Cl)ccc5C)CC4)ncn32)s1, Oc1ccc(/C=C/c2c(F)cccc2F)c2cccnc12, COc1ccc(N2CCN(S(=O)(=O)CCNC(=O)C(c3ccccc3)c3ccccc3)CC2)cc1, CC(C)(C)NS(=O)(=O)c1cccc(Nc2nn3c(=O)c4ccccc4nc3s2)c1, Cc1c(Cl)cccc1NC(=O)CCS(=O)(=O)c1ccc2c(c1)oc(=O)n2C, COc1ccc(Cn2ccn(CC(=O)Nc3cc(C)ccc3C)c(=O)c2=O)cc1, O=C(NC1CC(=O)N(c2ccc(F)cc2)C1)c1ccc(S(=O)(=O)N2CCCC2)cc1 (stereo not drawn), Cc1cc2c(cc3c(SCc4nc(-c5ccccc5)oc4C)nnc(C)n32)o1, CCN(Cc1ccccc1)C(=O)c1cn(-c2cccc(OC)c2)c(=O)c2ccccc12, Oc1ccc(Br)cc1C1C=C(c2ccc3c(c2)OCO3)NC(c2ccc(Cl)cc2)N1 (stereo not drawn), N#CN1CCC(NC(=O)c2ccc(F)cc2)CC1, O=C(CN1c2ccccc2S(=O)(=O)c2ccccc21)Nc1cccc(C(F)(F)F)c1, CCCN1CCC(=O)N(C(CSc2ccc(C)cc2)Cc2ccccc2)CC1 (stereo not drawn), O=C(NCc1ccccn1)[C@]1(C(F)(F)F)C[C@H](CCc2ccccc2)CCCO1, COc1cccc(Cn2c(SCc3ccc(C(=O)N4CCC(C)CC4)cc3)nc3ccncc32)c1, COc1ccc(CC(=O)N2CC(=O)Nc3ccc(Br)cc3C2c2ccc(F)cc2)cc1OC (stereo not drawn), N#CN1CCC(NS(=O)(=O)c2cccc(F)c2)C1 (stereo not drawn), Cc1ccc(CNc2ncnc3cc(-c4ccc5c(c4)OCO5)ccc23)o1, CCCCn1c(=O)c2oc3ccccc3c2n(CC(=O)Nc2ccccc2OC)c1=O, O=C1C(F)N([S+](=O)([O-])c2ccc3c(c2)OCCO3)CCN1[S+](=O)([O-])c1c(F)cccc1F (stereo not drawn), O=C(c1ccc2c(c1)N(Cc1ccccc1)C(=O)c1ccccc1S2(=O)=O)N1CCC(Cc2ccccc2)CC1, COc1cc(OC)cc(C(=O)Nc2cc3nn(-c4ccccc4)nc3cc2Cl)c1, O=C(COc1ccccc1)NCc1ccc2c(c1)CCN2C(=O)c1ccc(F)cc1, CN(C)c1ccc(C(=O)NCC(=O)OC(C(=O)Nc2cc(C(F)(F)F)ccc2Cl)c2ccccc2)cc1 (stereo not drawn), CN(Cc1cncn1C)c1ncnc2ccc(-c3ccc4c(c3)OCO4)cc12, O=C1CCCC2=C1[C@@]1(CCC(c3ccccc3)C1)N=C(Nc1nc3ccccc3o1)N2 (stereo partly drawn), CCc1ccc(CNC(=O)C2CCN(c3nn4cc(-c5ccc(F)cc5)nc4s3)CC2)cc1, CS(=O)(=O)c1ccc(-c2nnc(NC(=O)c3ccc4c(c3)OCCO4)o2)cc1, CN1C(=O)c2ccccc2Sc2ccc(NC(=O)Cc3ccc(Cl)cc3)cc21, CC1CCCCN1S(=O)(=O)c1ccc(F)c(C(=O)Nc2ccccc2C(F)(F)F)c1 (stereo not drawn), Cn1c(=O)oc2cc(S(=O)(=O)CCC(=O)NCCc3ccc(Cl)cc3)ccc21, N#Cc1nc(Nc2cccc(Cl)c2)nc(NC2CCCC2)n1, COc1ccc(C(=O)N(Cc2ccccc2)Cc2ccc(OC)c(COc3ccc(NC(C)=O)cc3)c2)c(O)c1, Brc1ccc2c(c1)NC(c1cccnc1)=NC(c1ccccc1)=N2, CCc1ccccc1NC(=O)c1ccc2nc(CCc3ccccc3)oc2c1, O=C(CNC(=O)c1ccc(Cl)cc1Cl)OC(C(=O)Nc1cc(C(F)(F)F)ccc1Cl)c1ccccc1 (stereo not drawn), Cc1ccccc1CN1CCC(CNC(=O)c2cc3ccc4cccnc4c3[nH]2)CC1, COc1cccc(NC(=O)c2ccc3nc(CCc4ccccc4)oc3c2)c1, Cc1ccc(-c2nc3ccccn3c2Nc2ccc(F)cc2)o1, O=C(c1ccccc1F)N1CCC(c2nc3c(nnn3Cc3cccc(F)c3)c(=O)[nH]2)CC1, COc1ccc(Cn2cc(C(=O)c3ccc(C)cc3)c(=O)c3cc(OC)c(OC)cc32)cc1, CCOC(=O)C1CCN(C(=O)CSc2c3c(nc4ccc(Cl)cc24)CCCC3)CC1, Cc1noc(C)c1-c1ccc2ncnc(NCc3ccc4[nH]ccc4c3)c2c1, CCOc1ccccc1C(=O)Nc1ccc(S(=O)(=O)N2CCCCC2c2cccnc2)cc1 (stereo not drawn), O=S(=O)(c1ccc2nc(NCc3ccccc3Cl)ccc2c1)N1CCCCC1, Cc1ccc(CNC(=O)CSc2c(C)cnc3c2c(=O)n(C)c(=O)n3C)cc1
